Test results as given in the supplement of paper PMC11732987, “Enantioselective OTUD7B fragment discovery through chemoproteomics screening and high-throughput optimisation” (Communications Chemistry, 2025).

Experiments:
Test in all cases: log2 ratio of Biotin-Ahx-Ub-VS probe labelling (fragment/DMSO); higher = less target engagement (more negative = stronger competition), active = hit call of the paper (q ≤ 0.05, log2 ratio ≤ -1)
Details in all cases: compound concentration: 200 uM; treatment time: 3 h
USP34 = USP34 (UniProt Q70CQ2)
Chain of USP34 (Q70CQ2 whole entry, the tested form may be a part): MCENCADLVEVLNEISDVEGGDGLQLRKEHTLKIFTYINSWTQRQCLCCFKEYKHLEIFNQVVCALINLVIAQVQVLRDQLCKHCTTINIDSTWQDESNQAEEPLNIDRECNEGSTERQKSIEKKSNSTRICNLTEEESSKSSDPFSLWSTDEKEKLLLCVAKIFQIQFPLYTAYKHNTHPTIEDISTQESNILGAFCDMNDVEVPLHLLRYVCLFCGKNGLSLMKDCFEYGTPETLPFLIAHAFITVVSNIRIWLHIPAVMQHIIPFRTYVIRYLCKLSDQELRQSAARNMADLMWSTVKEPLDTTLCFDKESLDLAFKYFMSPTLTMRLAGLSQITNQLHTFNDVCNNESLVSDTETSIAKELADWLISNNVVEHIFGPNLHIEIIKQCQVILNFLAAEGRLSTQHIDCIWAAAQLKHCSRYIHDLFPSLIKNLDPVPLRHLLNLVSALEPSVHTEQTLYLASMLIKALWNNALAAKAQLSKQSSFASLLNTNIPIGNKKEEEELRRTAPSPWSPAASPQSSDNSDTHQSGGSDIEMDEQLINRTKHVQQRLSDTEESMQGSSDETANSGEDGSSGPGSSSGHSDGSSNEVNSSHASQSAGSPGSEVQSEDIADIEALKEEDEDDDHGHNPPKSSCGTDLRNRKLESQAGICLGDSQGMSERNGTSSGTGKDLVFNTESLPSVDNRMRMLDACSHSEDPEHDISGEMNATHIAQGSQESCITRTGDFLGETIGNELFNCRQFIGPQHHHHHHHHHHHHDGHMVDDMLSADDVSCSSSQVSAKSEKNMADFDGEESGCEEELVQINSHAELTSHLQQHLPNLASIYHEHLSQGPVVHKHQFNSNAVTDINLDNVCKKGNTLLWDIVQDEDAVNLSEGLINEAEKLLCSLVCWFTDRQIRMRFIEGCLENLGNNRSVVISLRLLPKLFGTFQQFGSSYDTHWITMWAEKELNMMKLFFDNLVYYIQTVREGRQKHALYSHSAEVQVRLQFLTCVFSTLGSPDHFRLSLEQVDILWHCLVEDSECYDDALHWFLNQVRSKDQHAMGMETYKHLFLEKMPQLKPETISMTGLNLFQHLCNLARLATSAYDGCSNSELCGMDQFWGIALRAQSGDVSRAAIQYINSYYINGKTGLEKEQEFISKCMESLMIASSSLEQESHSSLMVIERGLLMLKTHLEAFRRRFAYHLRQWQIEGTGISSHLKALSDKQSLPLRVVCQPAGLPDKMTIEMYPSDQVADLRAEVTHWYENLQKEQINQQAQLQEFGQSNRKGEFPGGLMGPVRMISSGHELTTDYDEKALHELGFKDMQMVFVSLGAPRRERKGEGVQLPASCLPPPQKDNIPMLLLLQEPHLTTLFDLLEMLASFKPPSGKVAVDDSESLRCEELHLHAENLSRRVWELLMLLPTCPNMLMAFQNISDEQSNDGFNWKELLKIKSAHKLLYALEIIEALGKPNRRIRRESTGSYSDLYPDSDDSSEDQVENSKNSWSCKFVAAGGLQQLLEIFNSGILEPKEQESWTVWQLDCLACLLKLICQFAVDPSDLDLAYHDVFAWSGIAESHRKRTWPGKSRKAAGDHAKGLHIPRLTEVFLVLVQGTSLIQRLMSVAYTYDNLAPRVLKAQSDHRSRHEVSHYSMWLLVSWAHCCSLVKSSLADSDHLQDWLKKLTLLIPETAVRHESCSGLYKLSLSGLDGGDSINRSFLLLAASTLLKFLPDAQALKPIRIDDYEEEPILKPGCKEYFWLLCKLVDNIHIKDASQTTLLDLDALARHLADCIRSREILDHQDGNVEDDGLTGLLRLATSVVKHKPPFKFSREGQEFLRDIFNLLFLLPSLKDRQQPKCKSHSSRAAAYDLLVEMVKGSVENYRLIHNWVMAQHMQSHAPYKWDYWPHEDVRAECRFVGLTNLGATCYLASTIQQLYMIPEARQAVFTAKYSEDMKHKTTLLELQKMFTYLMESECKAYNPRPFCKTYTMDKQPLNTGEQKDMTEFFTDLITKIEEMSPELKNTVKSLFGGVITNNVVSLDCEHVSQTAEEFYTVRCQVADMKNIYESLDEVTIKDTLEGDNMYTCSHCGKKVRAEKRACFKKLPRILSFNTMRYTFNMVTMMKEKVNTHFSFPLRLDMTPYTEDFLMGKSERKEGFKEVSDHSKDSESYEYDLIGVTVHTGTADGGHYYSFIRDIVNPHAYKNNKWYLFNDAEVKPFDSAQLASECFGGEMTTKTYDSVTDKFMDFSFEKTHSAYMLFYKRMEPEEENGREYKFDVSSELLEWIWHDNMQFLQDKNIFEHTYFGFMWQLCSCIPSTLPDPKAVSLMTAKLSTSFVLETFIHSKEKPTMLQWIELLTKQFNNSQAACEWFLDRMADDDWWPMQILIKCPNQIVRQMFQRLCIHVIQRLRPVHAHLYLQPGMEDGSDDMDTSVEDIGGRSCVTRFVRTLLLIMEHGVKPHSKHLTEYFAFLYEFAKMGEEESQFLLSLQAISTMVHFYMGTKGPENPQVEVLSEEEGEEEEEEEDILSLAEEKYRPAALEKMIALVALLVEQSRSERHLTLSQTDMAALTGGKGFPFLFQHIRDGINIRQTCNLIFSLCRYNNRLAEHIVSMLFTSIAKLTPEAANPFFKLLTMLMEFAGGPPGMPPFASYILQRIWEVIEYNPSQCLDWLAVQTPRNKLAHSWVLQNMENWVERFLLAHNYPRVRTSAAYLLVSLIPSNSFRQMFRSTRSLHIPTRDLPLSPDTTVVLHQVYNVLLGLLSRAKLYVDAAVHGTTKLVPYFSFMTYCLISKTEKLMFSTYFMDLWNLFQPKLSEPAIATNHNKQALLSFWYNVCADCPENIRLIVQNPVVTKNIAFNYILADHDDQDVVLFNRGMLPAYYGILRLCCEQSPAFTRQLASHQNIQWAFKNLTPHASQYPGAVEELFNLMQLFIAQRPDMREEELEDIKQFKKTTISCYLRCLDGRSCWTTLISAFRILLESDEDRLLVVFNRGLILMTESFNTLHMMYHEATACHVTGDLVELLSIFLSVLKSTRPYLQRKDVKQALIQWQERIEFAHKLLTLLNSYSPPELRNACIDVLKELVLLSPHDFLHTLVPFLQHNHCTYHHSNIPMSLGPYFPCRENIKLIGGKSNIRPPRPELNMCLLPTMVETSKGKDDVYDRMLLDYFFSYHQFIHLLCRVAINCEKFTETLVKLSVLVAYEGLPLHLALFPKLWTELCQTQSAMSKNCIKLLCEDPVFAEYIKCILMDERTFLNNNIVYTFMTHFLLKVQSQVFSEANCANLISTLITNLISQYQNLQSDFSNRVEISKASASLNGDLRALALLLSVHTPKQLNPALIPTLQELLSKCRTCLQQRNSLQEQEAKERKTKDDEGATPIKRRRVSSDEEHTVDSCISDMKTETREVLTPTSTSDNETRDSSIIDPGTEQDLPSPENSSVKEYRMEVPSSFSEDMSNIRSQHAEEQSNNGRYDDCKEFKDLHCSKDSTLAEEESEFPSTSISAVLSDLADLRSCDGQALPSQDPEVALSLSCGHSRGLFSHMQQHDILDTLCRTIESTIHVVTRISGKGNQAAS
Outline: (§1)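 Average log2 ratios of fragment over vehicle were obtained by unpaired t-test from global-median-normalised Spectronaut label-free quantities. Proteins with ≥2 unique peptides were included. HEK293T lysate (495 µg per sample) was treated in triplicate with fragment at 200 µM or vehicle for 3 h, then with Biotin-Ahx-Ub-VS at 0.5 µM final for 1 h, and labelled DUBs were NeutrAvidin-enriched and run by diaPASEF LC-MS/MS.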

USP36 = biological target: T1, USP36 (UniProt Q9P275)
T1 sequence (whole entry): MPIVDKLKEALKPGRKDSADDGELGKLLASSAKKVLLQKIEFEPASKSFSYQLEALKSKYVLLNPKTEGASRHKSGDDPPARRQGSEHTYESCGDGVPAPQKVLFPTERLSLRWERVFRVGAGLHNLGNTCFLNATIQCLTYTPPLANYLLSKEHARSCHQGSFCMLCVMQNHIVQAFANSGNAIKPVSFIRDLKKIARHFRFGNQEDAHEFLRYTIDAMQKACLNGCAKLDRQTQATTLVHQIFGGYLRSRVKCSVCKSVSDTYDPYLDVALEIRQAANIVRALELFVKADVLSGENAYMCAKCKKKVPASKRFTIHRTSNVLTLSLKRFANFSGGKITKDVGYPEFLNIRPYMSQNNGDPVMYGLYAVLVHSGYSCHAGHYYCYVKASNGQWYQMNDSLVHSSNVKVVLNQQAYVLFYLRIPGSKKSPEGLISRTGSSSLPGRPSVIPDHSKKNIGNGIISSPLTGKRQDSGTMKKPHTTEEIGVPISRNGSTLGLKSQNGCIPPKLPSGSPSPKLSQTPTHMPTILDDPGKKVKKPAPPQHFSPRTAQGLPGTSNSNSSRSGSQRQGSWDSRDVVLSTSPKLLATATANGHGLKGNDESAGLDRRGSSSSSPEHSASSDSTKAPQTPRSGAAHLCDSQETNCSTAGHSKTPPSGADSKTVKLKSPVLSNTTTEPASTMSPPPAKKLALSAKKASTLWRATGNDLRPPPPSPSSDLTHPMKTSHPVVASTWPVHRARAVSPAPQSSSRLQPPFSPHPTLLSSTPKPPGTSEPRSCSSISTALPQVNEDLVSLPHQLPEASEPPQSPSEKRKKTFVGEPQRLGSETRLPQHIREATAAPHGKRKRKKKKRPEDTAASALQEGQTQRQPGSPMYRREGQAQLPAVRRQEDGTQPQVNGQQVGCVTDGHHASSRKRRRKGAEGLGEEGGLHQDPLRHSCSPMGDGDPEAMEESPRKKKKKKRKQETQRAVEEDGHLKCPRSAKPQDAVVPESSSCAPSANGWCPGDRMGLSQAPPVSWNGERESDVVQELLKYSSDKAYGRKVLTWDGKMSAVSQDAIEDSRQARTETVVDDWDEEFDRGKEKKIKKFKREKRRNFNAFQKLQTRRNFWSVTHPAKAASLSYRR
Outline: as §1

USP38 = biological target: T2, USP38 (UniProt Q8NB14)
T2 sequence (whole entry): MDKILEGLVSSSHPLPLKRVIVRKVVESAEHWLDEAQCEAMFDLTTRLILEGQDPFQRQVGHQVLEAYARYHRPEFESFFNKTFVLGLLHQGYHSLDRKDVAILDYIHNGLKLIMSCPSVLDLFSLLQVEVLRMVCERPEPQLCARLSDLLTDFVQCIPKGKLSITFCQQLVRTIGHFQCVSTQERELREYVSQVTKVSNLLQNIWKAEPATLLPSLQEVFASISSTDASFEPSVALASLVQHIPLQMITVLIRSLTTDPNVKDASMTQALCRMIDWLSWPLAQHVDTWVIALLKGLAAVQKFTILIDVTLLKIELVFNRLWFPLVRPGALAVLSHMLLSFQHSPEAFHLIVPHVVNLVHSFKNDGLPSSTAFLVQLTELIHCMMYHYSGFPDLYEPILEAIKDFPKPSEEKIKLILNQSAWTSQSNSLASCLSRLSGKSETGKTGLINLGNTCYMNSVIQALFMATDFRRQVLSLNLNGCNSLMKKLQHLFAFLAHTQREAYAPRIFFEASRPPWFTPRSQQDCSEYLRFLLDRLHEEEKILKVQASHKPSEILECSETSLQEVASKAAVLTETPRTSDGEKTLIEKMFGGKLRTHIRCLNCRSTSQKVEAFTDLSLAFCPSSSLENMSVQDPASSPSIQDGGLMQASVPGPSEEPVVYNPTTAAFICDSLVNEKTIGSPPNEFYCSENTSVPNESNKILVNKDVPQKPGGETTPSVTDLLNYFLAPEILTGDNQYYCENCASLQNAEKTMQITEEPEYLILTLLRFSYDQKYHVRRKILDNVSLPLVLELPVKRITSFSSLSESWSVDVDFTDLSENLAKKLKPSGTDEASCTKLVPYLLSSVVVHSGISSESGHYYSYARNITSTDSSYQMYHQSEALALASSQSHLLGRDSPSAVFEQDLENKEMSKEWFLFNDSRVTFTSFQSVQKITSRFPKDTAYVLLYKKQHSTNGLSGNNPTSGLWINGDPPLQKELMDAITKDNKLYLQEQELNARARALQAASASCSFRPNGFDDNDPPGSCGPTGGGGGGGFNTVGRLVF
Outline: as §1

USP39 = biological target: T3, USP39 (UniProt Q53GS9)
T3 sequence (whole entry): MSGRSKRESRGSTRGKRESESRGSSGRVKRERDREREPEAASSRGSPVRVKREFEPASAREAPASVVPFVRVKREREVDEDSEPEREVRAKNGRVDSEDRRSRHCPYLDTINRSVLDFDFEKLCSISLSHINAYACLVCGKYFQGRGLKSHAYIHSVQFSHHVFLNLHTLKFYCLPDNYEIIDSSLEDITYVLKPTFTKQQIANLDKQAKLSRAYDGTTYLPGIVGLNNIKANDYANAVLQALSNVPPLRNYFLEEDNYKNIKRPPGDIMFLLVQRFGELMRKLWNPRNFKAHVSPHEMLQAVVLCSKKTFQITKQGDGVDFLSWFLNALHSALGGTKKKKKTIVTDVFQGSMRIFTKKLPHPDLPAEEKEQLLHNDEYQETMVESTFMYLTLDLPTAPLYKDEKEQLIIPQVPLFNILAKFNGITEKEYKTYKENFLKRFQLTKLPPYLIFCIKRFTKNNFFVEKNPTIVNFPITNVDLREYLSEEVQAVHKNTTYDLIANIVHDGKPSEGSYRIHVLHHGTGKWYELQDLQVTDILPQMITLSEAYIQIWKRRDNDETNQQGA
Outline: as §1

USP4 = biological target: T4, USP4 (UniProt Q13107)
T4 sequence (whole entry): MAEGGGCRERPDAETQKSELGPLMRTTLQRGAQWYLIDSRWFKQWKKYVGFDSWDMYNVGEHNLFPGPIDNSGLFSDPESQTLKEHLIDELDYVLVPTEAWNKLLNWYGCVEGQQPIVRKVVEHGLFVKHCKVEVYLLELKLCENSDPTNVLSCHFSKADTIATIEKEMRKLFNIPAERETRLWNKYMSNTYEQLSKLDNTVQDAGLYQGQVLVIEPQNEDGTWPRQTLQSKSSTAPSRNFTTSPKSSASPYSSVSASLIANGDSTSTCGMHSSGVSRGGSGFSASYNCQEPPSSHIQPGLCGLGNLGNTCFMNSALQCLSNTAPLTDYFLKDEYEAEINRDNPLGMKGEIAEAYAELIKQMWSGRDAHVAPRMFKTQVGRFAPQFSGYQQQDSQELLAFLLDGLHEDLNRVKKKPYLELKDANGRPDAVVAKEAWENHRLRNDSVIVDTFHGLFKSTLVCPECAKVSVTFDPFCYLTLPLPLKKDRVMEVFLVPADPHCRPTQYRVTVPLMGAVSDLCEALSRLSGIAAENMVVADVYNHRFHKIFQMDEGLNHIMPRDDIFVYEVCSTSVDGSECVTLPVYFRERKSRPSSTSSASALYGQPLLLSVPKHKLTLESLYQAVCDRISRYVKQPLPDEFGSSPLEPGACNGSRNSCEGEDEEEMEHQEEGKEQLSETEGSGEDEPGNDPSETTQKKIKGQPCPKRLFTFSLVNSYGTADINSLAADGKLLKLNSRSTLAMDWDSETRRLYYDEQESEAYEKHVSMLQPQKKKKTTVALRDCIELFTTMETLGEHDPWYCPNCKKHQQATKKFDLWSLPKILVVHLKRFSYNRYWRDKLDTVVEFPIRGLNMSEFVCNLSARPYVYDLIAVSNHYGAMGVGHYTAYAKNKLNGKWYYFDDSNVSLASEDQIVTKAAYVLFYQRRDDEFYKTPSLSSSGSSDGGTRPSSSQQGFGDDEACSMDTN
Outline: as §1

Measured: log2 ratio of Biotin-Ahx-Ub-VS probe labelling

Cl.Cn1ncc2c1CCCC2NC(=O)CCl (stereo not given)
inactive: USP34 -0.0828 | USP36 -0.298 | USP38 -0.175 | USP39 -0.0961 | USP4 0.00214
